# Laboratory results published in PubChem BioAssay.
# Target: Neurogenic locus notch homolog protein 3 (Homo sapiens) (UniProt Q9UM47)
# Test: NOTCH3 binders on small-molecule microarray, primary screen, biochemical, 635/667 nm fluorescence (AID 1096)
# Settings: NOTCH3 binding, 635 nm fluorescence, higher = more signal
# Sequence of Neurogenic locus notch homolog protein 3 (Homo sapiens) (Q9UM47 whole entry, looked up): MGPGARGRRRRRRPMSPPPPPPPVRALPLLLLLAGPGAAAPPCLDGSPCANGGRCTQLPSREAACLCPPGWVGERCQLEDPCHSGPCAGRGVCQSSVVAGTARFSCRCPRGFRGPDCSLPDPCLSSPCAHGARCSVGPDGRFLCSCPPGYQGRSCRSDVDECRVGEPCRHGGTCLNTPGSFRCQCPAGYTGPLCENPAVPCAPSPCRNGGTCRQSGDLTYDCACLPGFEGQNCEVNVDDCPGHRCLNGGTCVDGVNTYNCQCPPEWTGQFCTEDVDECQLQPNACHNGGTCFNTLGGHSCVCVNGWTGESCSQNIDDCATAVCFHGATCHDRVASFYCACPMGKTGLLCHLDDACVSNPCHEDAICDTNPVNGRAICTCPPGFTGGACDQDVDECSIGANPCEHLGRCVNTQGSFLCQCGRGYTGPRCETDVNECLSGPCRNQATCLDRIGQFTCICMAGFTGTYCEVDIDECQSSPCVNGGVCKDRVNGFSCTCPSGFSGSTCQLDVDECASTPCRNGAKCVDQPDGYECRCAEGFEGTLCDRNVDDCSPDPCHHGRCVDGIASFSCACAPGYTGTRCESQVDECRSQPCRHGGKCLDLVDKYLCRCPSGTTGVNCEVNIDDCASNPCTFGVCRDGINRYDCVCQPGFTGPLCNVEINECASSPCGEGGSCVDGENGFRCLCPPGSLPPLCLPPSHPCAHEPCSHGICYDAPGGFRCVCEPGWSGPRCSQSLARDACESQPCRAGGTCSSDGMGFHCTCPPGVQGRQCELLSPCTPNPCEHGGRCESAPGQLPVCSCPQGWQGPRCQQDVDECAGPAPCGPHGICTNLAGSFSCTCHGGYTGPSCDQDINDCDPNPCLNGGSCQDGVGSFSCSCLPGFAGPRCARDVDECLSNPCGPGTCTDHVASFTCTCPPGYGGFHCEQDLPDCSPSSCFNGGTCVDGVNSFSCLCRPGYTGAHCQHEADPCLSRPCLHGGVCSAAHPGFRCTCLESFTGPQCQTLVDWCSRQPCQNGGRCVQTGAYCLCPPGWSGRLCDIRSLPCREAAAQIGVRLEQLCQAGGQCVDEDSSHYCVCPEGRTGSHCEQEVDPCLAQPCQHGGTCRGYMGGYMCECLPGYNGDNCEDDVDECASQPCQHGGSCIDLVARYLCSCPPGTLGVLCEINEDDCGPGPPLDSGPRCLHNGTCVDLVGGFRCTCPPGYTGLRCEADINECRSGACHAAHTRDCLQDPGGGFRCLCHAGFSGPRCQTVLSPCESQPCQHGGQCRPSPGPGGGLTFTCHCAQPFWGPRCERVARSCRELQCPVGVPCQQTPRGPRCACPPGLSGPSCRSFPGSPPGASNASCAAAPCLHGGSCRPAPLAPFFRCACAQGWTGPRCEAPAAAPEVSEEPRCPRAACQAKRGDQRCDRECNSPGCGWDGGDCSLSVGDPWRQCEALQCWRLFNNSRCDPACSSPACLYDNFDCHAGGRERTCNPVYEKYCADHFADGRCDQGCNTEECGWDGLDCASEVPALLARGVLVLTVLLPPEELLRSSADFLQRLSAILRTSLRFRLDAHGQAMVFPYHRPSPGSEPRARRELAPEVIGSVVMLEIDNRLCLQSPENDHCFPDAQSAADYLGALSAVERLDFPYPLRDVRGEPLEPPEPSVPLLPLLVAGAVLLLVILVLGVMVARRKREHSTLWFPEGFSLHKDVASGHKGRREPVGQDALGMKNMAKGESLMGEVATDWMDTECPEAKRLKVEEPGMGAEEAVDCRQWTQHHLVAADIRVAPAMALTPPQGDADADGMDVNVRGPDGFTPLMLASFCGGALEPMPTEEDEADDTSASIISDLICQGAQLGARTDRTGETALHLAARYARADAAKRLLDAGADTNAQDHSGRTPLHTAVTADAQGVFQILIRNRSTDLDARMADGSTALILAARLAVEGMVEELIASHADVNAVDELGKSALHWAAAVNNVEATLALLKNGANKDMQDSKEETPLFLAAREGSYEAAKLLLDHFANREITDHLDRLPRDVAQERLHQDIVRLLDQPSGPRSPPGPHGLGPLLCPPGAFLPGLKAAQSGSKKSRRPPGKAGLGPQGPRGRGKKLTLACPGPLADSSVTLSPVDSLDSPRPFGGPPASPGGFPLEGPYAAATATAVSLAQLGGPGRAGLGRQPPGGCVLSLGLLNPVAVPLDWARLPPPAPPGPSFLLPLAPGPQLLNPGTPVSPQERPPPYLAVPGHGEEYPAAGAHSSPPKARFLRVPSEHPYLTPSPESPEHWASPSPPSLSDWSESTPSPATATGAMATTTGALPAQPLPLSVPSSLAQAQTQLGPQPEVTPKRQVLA
row,Compound,composite z-score
1,COc1cc2c(cc1O)C(c1ccc(CN3CCCC3)cc1)N(Cc1cc3c(cc1Br)OCO3)CC2 (stereo unspecified),0.313
2,CCCC[C@@H]1C[C@H]1[C@@H](NC(=O)c1cccs1)c1ccccc1C(F)(F)F,0.168
3,CCOC(=O)C1=C[C@@H](c2ccccc2)N(S(=O)(=O)c2ccc(C)cc2)[C@H]1c1ccc(OC)cc1,1.14
4,C=CCC(OC(C)=O)[C@@H]1[C@@H](N(Cc2ccc(-c3cccc(C(F)(F)F)c3)o2)C(=O)Cc2ccc(OC)cc2)c2cc(OCCCO)ccc2N1C(=O)c1ccc(-c2ccccc2)cc1 (stereo partly specified),-0.449
5,C=CC[C@@H](OC(=O)Nc1ccc(SC)cc1)c1ccc(O)c(F)c1,-0.0238
6,CCCCC=C[C@@H](NC(=O)OCc1ccccc1Cl)c1ccccc1,1.02
7,C=CCC(OC(C)=O)[C@@H]1[C@@H](N(Cc2cccc3ccccc23)C(=O)Cc2ccc(OC)cc2)c2cc(OCCCO)ccc2N1C(=O)c1ccc(-c2ccccc2)cc1 (stereo partly specified),0.0523
8,CCCC=C(CCC)[C@@H](NP(=O)(c1ccccc1)c1ccccc1)c1ccc(-c2ccccc2)cc1,1.12
9,COCCCNC(=O)[C@@]1(CCC(=O)OC(C)(C)C)N=C(c2ccc(OCCCO)cc2)O[C@H]1c1ccccc1N=[N+]=[N-],0.377
10,O=C(Cc1ccccc1)[C@H]1C2C=CCCC(c3ccccc3)=C2CN1Cc1ccccc1 (stereo partly specified),-0.433
11,COC(=O)[C@@]1(Cc2ccc(F)cc2)[C@H]2c3cc(C(=O)N4CCCC4)n(Cc4ccc(C)c(F)c4F)c3C[C@H]2CN1C(=O)c1ccccc1,-0.338
12,COc1ccc(C#Cc2ccc3c(c2)[C@]2(C(=O)N3)[C@H](C(=O)O)[C@H]3C(=O)O[C@H](c4ccccc4)[C@H](c4ccccc4)N3[C@@H]2c2ccc(O)cc2)cc1,-0.468
13,CCC#CCN(Cc1ccccc1Br)[C@H](/C=C/C1CC1)[C@@H](O)Cc1ccccc1,-0.838
14,COC(=O)[C@@]1(Cc2ccccc2)[C@H]2c3cc(C(=O)N(C)C)n(Cc4ccc(C)o4)c3C[C@H]2CN1C(=O)c1ccccc1,1.13
15,CC(C)NC(=O)[C@@]1(C)c2ccccc2C(=O)N(Cc2ccc(OC(F)(F)F)cc2)[C@H]1c1ccc(CO)cc1,-0.284
16,COc1ccc([Si](C)(C)[C@@H]2[C@@H](CC(=O)N3CCC[C@H]3CO)O[C@]3(C(=O)N(Cc4cccc(N5C(=O)COc6ccccc65)c4)c4ccccc43)[C@H]2C)cc1,0.757
17,CCCC[C@@H](O)C1=C(COC)C[C@H]2C(=O)N(C)C(=O)[C@H]2[C@H]1CO,-0.277
18,COc1ccc([Si](C)(C)[C@@H]2[C@@H](CC(=O)N(CCO)Cc3ccccc3)O[C@]3(C(=O)N(Cc4cccc(N5CCCCC5=O)c4)c4ccccc43)[C@H]2C)cc1,0.948

row,Compound,composite z-score
1,COc1ccc(CCNC(=O)[C@@]2(Sc3ccc(C)cc3)CC(=O)N(Cc3ccccc3C(F)(F)F)[C@@H]2c2ccc(CO)cc2I)cc1,-1.03
2,[N-]=[N+]=Nc1ccccc1[C@@H]1OC(c2ccc(OCCCO)cc2)=N[C@]1(Cc1ccccc1)C(=O)N1CCCCC1,1.04
3,Cc1ccc(S[C@]2(C(=O)NCc3ccccc3)CC(=O)N(C3CCCCC3)[C@@H]2c2ccc(CO)cc2I)cc1,0.237
4,COc1ccc([Si](C)(C)[C@H]2[C@H](CC(=O)N(CCO)Cc3ccccc3)O[C@@]3(C(=O)N(C)c4c(Br)cc(C)cc43)[C@@H]2C)cc1,0.758
5,[N-]=[N+]=Nc1ccccc1[C@@H]1OC(c2ccc(OCCCO)cc2)=N[C@]1(Cc1ccccc1)C(=O)O,1.05
6,CCCC1(C(=O)OC)C=C2C(=C(C)C(=O)C2C)CN1 (stereo unspecified),-0.0768
7,COCC(=C=CC[C@H](O)c1ccccc1OCCO)C[C@H](O)c1ccccn1,-0.0439
8,Oc1ccc2cc[n+](Cc3cc4c(cc3Br)OCO4)cc2c1,-1.11
9,CC(C)[Si]1(C(C)C)OCc2cc(C3CC3)nc(-c3ccc(Oc4ccccc4)cc3)c21,-0.488
10,[N-]=[N+]=Nc1ccccc1C[C@]1(C(=O)N2CCOCC2)COC(c2ccc(OCCCO)cc2)=N1,1.06
11,[N-]=[N+]=Nc1ccccc1C[C@@]1(C(=O)NCCN2CCOCC2)N=C(c2ccc(OCCCO)cc2)O[C@@H]1c1ccccc1N=[N+]=[N-],0.811
12,CCCCC(CC)C(O)C1C=CC2C(=O)N(C)C(=O)C2N1Nc1ccccc1 (stereo unspecified),1.03
13,O=C1N(CCS(=O)(=O)c2ccccc2)c2ccccc2[C@H]2OC(c3ccc(OCCCO)cc3)=N[C@@]12Cc1ccccc1,1.1
14,COc1ccc(C#Cc2ccc3c(c2)[C@]2(C(=O)N3)[C@H](c3ccc(O)cc3)N3[C@H](c4ccccc4)[C@H](c4ccccc4)OC(=O)[C@H]3[C@@H]2C(=O)Nc2nc3ccccc3s2)cc1,1.05
15,CCOc1cc(C(O)C2C=CC3C(=O)NC(=O)C3N2Nc2ccc(Cl)cc2Cl)ccc1O (stereo unspecified),-1.31
16,Cc1ccc(S[C@]2(C(=O)NCC(F)(F)F)CC(=O)N(Cc3cc(C(F)(F)F)cc(C(F)(F)F)c3)[C@@H]2c2ccc(CO)cc2I)cc1,-1.32
17,C=CCC(OC(C)=O)[C@@H]1[C@@H](N(Cc2cc3ccccc3o2)C(=O)Cc2ccc(F)cc2)c2cc(OCCCO)ccc2N1C(=O)Cc1ccc2ccccc2c1 (stereo partly specified),-0.413
18,CO[C@H]1O[C@H](CO)[C@@H](OC(=O)Nc2ccccc2)[C@H](OC(=O)c2cc3ccccc3[nH]2)[C@H]1OC(=O)c1cc2ccccc2[nH]1,0.196
